Source: PubChem
OTUD3 inh – human OTUD3 deubiquitinase inhibition; purified OTUD3, Ub-rhodamine fluorescence, 2 h; inhibition, % at 25 µM; 47,000 tested, 0.7% active
USP8 block – blocks human USP8 ubiquitin-rhodamine cleavage; purified USP8, Ub-rhodamine cleavage fluorescence, 30 min; inhibition, % at 20 µM; 47,000 tested, 4.2% active; P40818
USP30 inh – human USP30 deubiquitinase inhibition. purified USP30, Ub-rhodamine cleavage fluorescence. 47,000 tested, 5.3% active. Q70CQ3. inhibition, % at 25 µM
USP10 block – human USP10 deubiquitinase inhibition; Q14694; purified USP10, Ub-rhodamine fluorescence, 60 min; inhibition, % at 20 µM; 47,000 tested, 1.1% active; AID 1645856
Target sequence (Q14694 whole entry, looked up): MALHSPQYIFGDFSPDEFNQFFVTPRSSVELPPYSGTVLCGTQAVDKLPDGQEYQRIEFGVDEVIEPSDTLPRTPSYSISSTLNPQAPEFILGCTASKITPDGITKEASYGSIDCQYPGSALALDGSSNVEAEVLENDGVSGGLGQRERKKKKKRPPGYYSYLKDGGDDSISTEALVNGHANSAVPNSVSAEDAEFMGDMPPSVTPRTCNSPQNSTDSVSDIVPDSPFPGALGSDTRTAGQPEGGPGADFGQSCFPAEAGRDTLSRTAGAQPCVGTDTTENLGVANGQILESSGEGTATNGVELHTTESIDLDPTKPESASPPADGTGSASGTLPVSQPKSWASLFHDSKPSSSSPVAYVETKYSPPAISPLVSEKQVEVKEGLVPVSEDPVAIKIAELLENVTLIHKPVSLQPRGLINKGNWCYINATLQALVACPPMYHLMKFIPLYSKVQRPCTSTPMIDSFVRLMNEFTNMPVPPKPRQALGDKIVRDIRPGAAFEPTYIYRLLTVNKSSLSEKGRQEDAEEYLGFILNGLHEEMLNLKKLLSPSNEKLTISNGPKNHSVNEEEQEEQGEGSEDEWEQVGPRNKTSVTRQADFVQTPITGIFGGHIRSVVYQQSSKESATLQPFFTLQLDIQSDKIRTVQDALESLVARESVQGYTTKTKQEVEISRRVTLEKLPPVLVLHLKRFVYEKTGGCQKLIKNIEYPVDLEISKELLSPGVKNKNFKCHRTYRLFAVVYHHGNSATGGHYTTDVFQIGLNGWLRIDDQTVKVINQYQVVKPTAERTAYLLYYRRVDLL
USP28 block – blocks human USP28 ubiquitin-rhodamine cleavage. 47,000 tested, 3% active. purified USP28, Ub-rhodamine cleavage fluorescence, 30 min. inhibition, % at 25 µM
USP17 block – inhibitors of human USP17 deubiquitinase; inhibition, % at 50 µM; A8MUK1; 47,000 tested, 6.5% active; AID 1645855; purified USP17, Ub-rhodamine cleavage fluorescence, 3 h
An asterisk follows results filed as active; x = no result given. An excerpt weighted towards active compounds, which were near 13% of everything screened. Cut-off read from the data, not from the text of the source: active = inhibition above about 30%; inactive = the rest.

SMILES	OTUD3 inh	USP8 block	USP30 inh	USP10 block	USP28 block	USP17 block
O=C(COc1coc(CN2CCc3ccccc3C2)cc1=O)Nc1cccc(F)c1	6	30*	-7	6	19	25
O=C(Oc1ccccc1)C1CCN(S(=O)(=O)c2ccc3c(c2)OCCCO3)CC1	19	16	23	3	14	14
COc1ccc(-c2nnc(SC(C(=O)c3ccccc3)c3ccccc3)o2)cc1 (centres undefined)	-5	8	-12	7	10	29
CCOc1ccc(NC(=O)c2nc3c(=O)[nH]c4cc(C)ccc4n3n2)cc1	-31	10	-134	8	-41	54*
COc1ccccc1NS(=O)(=O)c1ccc2oc(SCc3cn4c(C)cc(C)nc4n3)nc2c1	4	-65	31*	-2	9	x
Cc1nn(-c2ccc3nncn3n2)c2c1C(c1ccc(C(C)C)cc1)CC(=O)N2 (centres undefined)	12	17	45*	0	16	19
Cc1c(O)c(O)c2c(c1O)COC2	-16	2	-108	-2	1	39*
O=C1C(=NCCc2ccccc2)N[C@@H]2[C@@H](O)[C@@H](O)[C@H](O)[C@@H](CO)N12	9	-32	16	1	6	0
O=C(NC(Cc1ccccc1)C(=O)Nc1ccc(-n2cnnn2)cc1)c1ccccc1 (centres undefined)	-2	1	-13	1	-3	-7
CC1CCN(C(=O)Cn2cc(SCC(=O)Nc3ccc4c(c3)OCCO4)c3ccccc32)CC1	6	-55	6	0	38*	0
Cc1ccc(CSc2nc3c(c(N(C)C)n2)CCCC3)cc1	24	21	33*	8	47*	14
COc1ccccc1N1CCN(C(=O)CC(c2ccccc2)c2ccccc2)CC1	12	-156	0	-2	1	-9
c1ccc(Cn2ncc3c(SCc4nc5ccccc5[nH]4)ncnc32)cc1	15	-310	47*	7	12	-11
CCc1ccc(NC(=O)N2CCC3(CC2)CCn2c(-c4cnn(C)c4)cnc23)cc1	13	-24	14	5	11	2
O=C1COc2ccc(C(=O)c3ccccc3C(=O)NC3CCCCC3)cc2N1	-2	-3	0	1	-7	-16
Cc1cccc(N2CCN(C(=O)c3snc(-c4ccncc4)c3N)CC2)c1	4	4	15	0	7	-3
O=C1[C@@H]2Cc3c([nH]c4ccccc34)C(CCc3ccccc3)N2C(=O)CN1C1CC1 (some centres undefined)	-20	-21	-87	-4	-12	-26
O=C(CCCn1c(=O)[nH]c2ccccc2c1=O)N1CCN(c2ccc(Cl)cc2)CC1	4	-14	41*	2	3	-11
CCOc1ccc2nc(NCCc3ccc(Cl)cc3Cl)sc2c1	11	9	16	8	44*	11
N#Cc1c(-c2ccc(Cl)cc2)cc(-c2cccs2)nc1N	-1	17	-8	-1	27	38*
O=C(CCc1ccccc1)N1CCN(c2nc3c(Cl)cccc3s2)CC1	24	16	38*	12	21	26
CC(C)CCn1c(=O)c2ccccc2n2c(CCC(=O)N3CCN(Cc4ccccc4)CC3)nnc12	-21	-22	-56	-6	-21	-15
CC(C)c1nc2sc3c(SCC(=O)N(c4ccccc4)c4ccccc4)ncnc3c2c2c1COC(C)(C)C2	17	0	32*	-2	7	14
Cc1cc(NC(=O)c2ccc(C(F)(F)F)cc2)no1	7	19	40*	11	6	13
Cc1cc(C)nc(SCC(=O)N(Cc2ccco2)C2(C(=O)Nc3c(C)cccc3C)CCCCC2)n1	57*	30	40*	16	27	58*
SMILES	OTUD3 inh	USP8 block	USP30 inh	USP10 block	USP28 block	USP17 block
CCC(=O)N1CCCc2cc(S(=O)(=O)CCC(=O)NC3CCCCC3)ccc21	7	13	8	2	5	8
CC(=O)Nc1ccc(C(=O)NCc2ccccc2F)c(N2CCOCC2)c1	9	17	-93	0	14	13
O=C(Cn1c(=O)c2ccccc2n(CC(=O)Nc2cccc(F)c2)c1=O)NCCc1ccccc1	25	-39	38*	30*	20	29
Cc1ccc(Cn2nc(C)c3cc(C(=O)NC4=NCCS4)sc32)cc1	-8	-3	-18	-8	-16	-8
CC(=O)c1cccc(NC(=O)c2sc3nc(-c4cccc([N+](=O)[O-])c4)cn3c2C)c1	18	58*	19	14	14	21
CCC(C)C1NC(=O)C(C)NC(=O)C(Cc2ccccc2)N(C)C(=O)C2CCCN2C(=O)c2ccccc2NC1=O (centres undefined)	-1	-21	-64	-6	0	-18
O=C(NC1CCN(Cc2ccccc2)CC1)c1[nH]nc2c1COc1ccccc1-2	4	6	8	-5	67*	19
O=S(=O)(c1cccc2cccnc12)N1CCN(c2ccc(F)cc2)CC1	16	56*	30*	5	8	13
O=C(Nc1ccc(F)cc1F)c1csc(-c2ccccc2)n1	11	9	21	-1	15	83*
COc1cc(OC)cc(C(=O)NC(c2ccccc2)c2cccnc2)c1 (centres undefined)	2	-17	-5	0	0	-3
Cn1c2ccc(F)cc2c2ncn(CCN3CCOCC3)c(=O)c21	7	25	14	5	4	10
O=C(NCc1ccc(Cl)cc1)c1cnc(N2CCOCC2)nc1	4	-2	3	-5	6	18
Cc1ccc(CCNC(=O)C2CCCN(c3ncnc4onc(C)c34)C2)cc1 (centres undefined)	16	18	36*	0	5	-6
Cc1ccc(N(Cc2nc3nc(C)cc(=O)n3[nH]2)C(=O)CCc2ccccc2)cc1	-3	-11	3	1	-6	0
COc1ccc(N2C(=O)c3cc4ccccc4n3CC2(C)C(=O)NC2CCCC2)cc1 (centres undefined)	15	31*	15	11	10	15
COc1ccccc1NS(=O)(=O)c1ccc2oc(SCC(=O)N3CCc4ccccc4C3)nc2c1	15	20	25	13	7	22
O=C(Cc1cc(-c2ccc(F)cc2)on1)NCc1ccc(Cl)cc1	-2	11	-4	5	-6	0
Cc1c(C(=O)NCC2CCCCC2)nnn1-c1cccc2c1CCN(C)C2	-7	-6	-23	-1	-14	-15
O=C(O)c1ccc(-c2cnn(-c3ccccc3)c2)nc1	-6	-4	-73	0	-8	-26
COc1ccc(-n2c(=O)c3ccc(C(=O)NCCc4ccccc4)cc3n(CC(=O)NCc3ccco3)c2=O)cc1	25	6	-12	44*	15	60*
COc1ccc(OCC(=O)Nc2cc(C)c(O)c(-c3nc4ccccc4o3)c2)cc1	2	1	15	1	3	-3
Cc1ccc(-c2cc(N3CCN(S(C)(=O)=O)CC3)ncn2)cc1	13	2	47*	0	19	47*
CC(CCc1ccccc1)NC(=O)COC(=O)c1ccc2c(c1)OCCO2 (centres undefined)	11	12	22	-2	13	18
